# TDP1 block: qHTS Assay for Inhibitors of Tyrosyl-DNA Phosphodiesterase (TDP1); recombinant TDP1, AlphaScreen DNA substrate cleavage; Potency, µM (top dose mostly 130 µM), inactives show at the highest dose activity change, negative = inhibition, hits mostly inhibitors; 0.28% of 350,000 active; AID 485290, 2010; also: potency is read from the fitted curve at half-maximal effect; nearly all actives have a fitted effect of over 40% in size
#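 Steps: enzyme plus compound, 15 min RT; add biotin/phosphotyrosine-FITC oligonucleotide (15 nM final), react 5 min; add donor/acceptor beads (10 ug/ml final), 10 min; read AlphaScreen. Tdp1 at 1 nM final.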
# IL1B secr inh: qHTS for Inhibitors of Inflammasome Signaling: IL-1-beta AlphaLISA Primary Screen. THP-1 LPS/ATP IL-1B secretion, AlphaLISA, 16 h; hits give low values. activity change, % at 57.5 µM. 4.7% of 360,000 active; in the data active = activity change below about -50%; inconclusive = mostly about -30% to -49%
#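 Secreted IL-1B measured by AlphaLISA bead assay after 16 h compound exposure of THP-1 cells; compounds (final up to 57.5 uM) added 1 h before LPS (250 ng/mL) and ATP (1.25 mM) stimulation; lower signal means less secretion.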
# Six1-Eya2 blk: qHTS Assay for Inhibitors of the Six1/Eya2 Interaction; activity change, % (concentration not given with the values); Homeobox protein SIX1 (Homo sapiens) + Protein phosphatase EYA2 (Homo sapiens), …; AlphaScreen GST-Six1/His-Eya2 binding, biochemical; hits give low values; 0.56% of 360,000 active; in the data active = activity change below about -65%; inconclusive = mostly about -30% to -63%
# Target sequence (O00167 whole entry, looked up): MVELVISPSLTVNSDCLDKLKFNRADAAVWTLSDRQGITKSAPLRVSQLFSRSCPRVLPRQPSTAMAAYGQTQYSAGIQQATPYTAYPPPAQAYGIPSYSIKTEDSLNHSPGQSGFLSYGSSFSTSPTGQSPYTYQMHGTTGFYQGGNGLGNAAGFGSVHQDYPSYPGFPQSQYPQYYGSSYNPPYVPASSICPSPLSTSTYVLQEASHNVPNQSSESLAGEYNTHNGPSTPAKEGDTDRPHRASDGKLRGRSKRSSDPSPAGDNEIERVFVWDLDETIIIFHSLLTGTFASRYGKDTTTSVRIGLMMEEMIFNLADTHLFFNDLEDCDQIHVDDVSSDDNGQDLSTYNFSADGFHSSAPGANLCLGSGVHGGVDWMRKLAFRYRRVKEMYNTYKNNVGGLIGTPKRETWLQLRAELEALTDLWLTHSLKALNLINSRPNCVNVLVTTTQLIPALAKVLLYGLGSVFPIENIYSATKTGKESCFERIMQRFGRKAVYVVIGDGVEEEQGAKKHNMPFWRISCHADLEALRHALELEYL
# Target sequence (Q15475 whole entry, looked up): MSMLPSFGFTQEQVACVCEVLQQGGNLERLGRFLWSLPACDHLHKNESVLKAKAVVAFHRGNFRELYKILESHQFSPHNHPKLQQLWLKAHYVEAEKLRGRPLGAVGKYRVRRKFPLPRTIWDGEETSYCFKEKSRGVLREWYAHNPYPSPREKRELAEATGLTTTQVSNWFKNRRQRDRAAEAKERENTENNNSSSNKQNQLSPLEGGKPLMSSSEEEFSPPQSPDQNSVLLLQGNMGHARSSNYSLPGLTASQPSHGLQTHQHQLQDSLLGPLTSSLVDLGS
#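 Homogeneous AlphaScreen proximity assay pairing GST-Six1 with His-tagged Eya2 (added as 5X mix: 250 nM and 500 nM) in 50 mM Tris pH 8.0, 300 mM NaCl, 1 mM TCEP. Glutathione donor and nickel acceptor beads; 1 h, 37 °C, dark.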
# DT40 TDP1 no CPT: qHTS for Inhibitors of human tyrosyl-DNA phosphodiesterase 1 (TDP1): qHTS in cells in absence of CPT; 15% of 420,000 active; DT40 Tdp1-/- hTDP1 cells, no CPT, ATP luminescence, 48 h; Potency, µM (highest dose often 46.2 µM), without a hit: at the highest dose activity change, negative = growth inhibition, usual class: inhibitors; also: potency is read from the fitted curve at half-maximal effect; nearly all actives have a fitted effect of over 55% in size
#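 A cellular qHTS used chicken DT40 cells lacking endogenous Tdp1 but carrying stably transfected human TDP1. Compounds were applied without camptothecin, and cell growth kinetics were judged by ATP-dependent luminescence after ≥48 hr.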
# TDP1 cell CPT: qHTS for Inhibitors of human tyrosyl-DNA phosphodiesterase 1 (TDP1): qHTS in cells in presence of CPT | chicken DT40 Tdp1-/-;hTDP1 cells + 20 nM CPT, ATP luminescence, 48 h | Potency, µM (series often up to 46.2 µM), for the others: at the highest dose activity change, negative = growth inhibition, hits mostly inhibitors | 12% of 420,000 active; also: potency is read from the fitted curve at half-maximal effect; nearly all actives have a fitted effect of over 55% in size
#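 Chicken DT40 Tdp1-/- cells stably complemented with human TDP1 were seeded at 400 cells/well in medium containing 20 nM camptothecin, exposed to pin-transferred compounds, and grown at 37 °C for at least 48 hr. Viability was read as ATP luminescence.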
# CtBP-E1A inh: qHTS Assay for Inhibitors of the CtBP/E1A Interaction; CtBP / adenovirus E1A interaction (AlphaScreen); AlphaScreen GST-E1A/His-CtBP binding, 1536-well; hits give low values; activity change, % (concentration not given with the values); 0.49% of 340,000 active; AID 651724, 2012; in the data active = activity change below about -65%; inconclusive = mostly about -30% to -63%
#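 Homogeneous bead-based format: GST-tagged E1A captured on glutathione donor beads, His-tagged CtBP on nickel acceptor beads; compounds precede bead addition by 2 h at 37 °C.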
# Numbers without * were called inactive; ? = inconclusive; · = no result given; [ ] = dose if it differs, or a comment. The list is not random: actives were taken first. Their share in the collection is about 18%. Unless noted, calls follow the shape of the dose curve; as a rule, active = well fitted curve in the direction sought with a large enough effect; inconclusive = small, poorly fitted or top-dose-only effect, or another doubt; inactive = no such curve, though single readings can be large; an effect the other way counts as inactive or inconclusive. % is scaled to controls: 0 for no effect and ±100 for the full control effect.
SMILES,TDP1 block,IL1B secr inh,Six1-Eya2 blk,DT40 TDP1 no CPT,TDP1 cell CPT,CtBP-E1A inh
Cc1oc2c(C)c3oc(=O)c(CC(=O)N[C@@H](CCCNC(N)=O)C(=O)O)c(C)c3cc2c1C,·,-3,-16,9%,11%,·
COc1ccc(C(NC(=O)C2CCN(CCOc3ccc(Cl)cc3)CC2)c2cccs2)cc1 (stereo not drawn),·,-71*,5,?,?,-12
COc1ccc(N2CC(NC(=O)/C=C\c3ccc(OC)c(OC)c3)CC2=O)cc1 (stereo not drawn),5%,·,·,-5%,-13%,·
Oc1ccc(/C=N/Nc2nc(N3CCCC3)nc(N3CCCC3)n2)cc1O,5%,34,-1,5.8µM*,?,11
O=C(N/N=C\c1ccc([N+](=O)[O-])o1)C1COc2ccccc2O1 (stereo not drawn),0%,-15,-17,6.5µM*,7.3µM*,-21
COCCNC(=O)NC(=O)CN1CCCc2ccccc21,1%,19,2,-8%,-12%,-1
O=C(CSc1nc(C2CC2)nc2ccccc12)NCc1ccc2c(c1)OCO2,2%,·,·,·,·,·
Cn1c(=O)c2c(SCC(=O)N3CCCc4ccccc43)nc(CC(C)(C)C)nc2n(C)c1=O,8%,19,2,?,?,3
CC(=O)NC(c1ccccc1)c1nc(-c2ccc3ccccc3c2)cs1 (stereo not drawn),·,-21,1,?,16µM*,2
O=C(Nc1ccc(-n2cccc2)cc1)C1CC1,3%,0,-13,9.2µM*,9.2µM*,-28
Cc1cccc(N2CCN(C(=O)CS(=O)(=O)c3cccc4nsnc34)CC2C)c1 (stereo not drawn),10%,·,·,?,?,·
COCCCNC(=O)c1cc2c(=O)n(C)c3ccccc3c2n1C,8%,-4,2,?,18µM*,0
CCOC(=O)c1cc(-c2ccccc2)n(CCC(=O)Nc2cc(OCC)ccc2OCC)c1C,5%,·,·,?,16µM*,·
COc1cccc(/C=N/Nc2cc(N3CCOCC3)ncn2)c1O,4%,-90*,-91*,6.5µM*,5.8µM*,-94*
Oc1ccccc1C=NN1CCCCCC1,·,2,?,-22%,-8%,-19
COc1ccc(NC(=O)N(C)C[C@@H]2OCc3ccccc3-c3c(n(C)c4ccccc34)C(=O)N([C@H](C)CO)C[C@H]2C)c(OC)c1,·,?,5,?,15µM*,7
CCOc1ccc2c(c1)[N+](C)(C)C(C)(C)C=C2C,1%,-55*,2,15µM*,5.8µM*,-19
O=c1ccc(S(=O)(=O)N2CCCC2)cn1Cc1ccc(Cl)cc1Cl,-5%,-4,3,12µM*,21µM*,-1
O=C(NNC(=O)c1cc2ccccc2o1)c1ccc(Cl)cc1,·,14,7,-2%,2%,4
Cc1nsc2c1ccc1ccccc12,5%,-20,16,-6%,2%,1
CCC(C)n1c(SCc2ccccc2)nc2ccsc2c1=O (stereo not drawn),0%,3,24,21µM*,?,38
CCC(C)NCCCOc1ccc(Cl)cc1C(C)(C)C (stereo not drawn),?,-8,8,?,?,-4
Nc1ccccc1C(=O)N(Cc1ccccc1)Cc1ccccc1,2%,-10,8,?,-8%,0
C#CC1(NC(=O)NC(C)(C)C)CCCCC1,·,-2,0,-20%,4%,·
CCOc1ccccc1C=C1SC(=S)N(CC)C1=O,·,1,-4,-19%,-5%,-6
SMILES,TDP1 block,IL1B secr inh,Six1-Eya2 blk,DT40 TDP1 no CPT,TDP1 cell CPT,CtBP-E1A inh
CN1CCN(c2ncc3nc(-c4cn(C)c5ccccc45)c(=O)n(Cc4cccs4)c3n2)CC1,·,·,·,0.37µM*,1.6µM*,·
COc1ccc(Cl)cc1NC(=O)Cn1c(=O)oc2ccccc21,·,28,-2,?,8%,9
CC(C)(C)NCC(O)COc1ccccc1C(=O)CCc1ccccc1 (stereo not drawn),4%,-77*,-9,15µM*,16µM*,-15
O=C1CCCc2ccccc2N1Cc1cccc(F)c1,5%,25,8,12µM*,15µM*,8
O=C(O)CCn1c(=O)c2cccn2c2cccnc21,0%,·,·,0%,-7%,·
C[C@H](NC(=O)[C@H]1N2C(=O)c3ccccc3C2SC1(C)C)C(=O)N1CCC[C@H]1C(=O)O (stereo partly drawn),·,-7,18,1%,-2%,8
COc1ccc2[nH]cc(C=O)c2c1,0%,-7,0,-10%,-7%,0
NC(=S)NNC(=O)c1cc(C(F)(F)F)cc(C(F)(F)F)c1,·,·,3,-18%,0%,-5
CCN1C(=O)c2ccccc2Sc2ccc(C(=O)NCCCN3CCOCC3)cc21,0%,0,11,-23%,1%,-1
CCc1ccc(Cn2c(CNS(=O)(=O)c3ccc(Cl)s3)nc3cccnc32)cc1,7%,·,·,16µM*,16µM*,·
COc1cc([N+](=O)[O-])cc(/C=N/NC(=O)CSc2nnc(-c3ccccc3)n2C)c1O,-6%,-1,-14,-2%,-7%,-13
Cc1ccc(Sc2c(C)nn(C(=O)c3ccc(Br)cc3)c2C)cc1,·,·,·,-15%,3%,·
CCOC(=O)c1c(NC(=O)C[n+]2ccc(Cc3ccccc3)cc2)sc(C)c1C,8%,-74*,-4,6.5µM*,12µM*,-3
COc1ccccc1NC(=O)N1CCN(c2ccc3nnc(-c4ccc(F)cc4)n3n2)CC1,6%,-52*,?,?,18µM*,-26
Cc1cccc(N2CCN(C(=O)CS(=O)(=O)Cc3nc(-c4ccccc4F)oc3C)CC2C)c1 (stereo not drawn),2%,18,-5,?,?,-7
Cc1ccccc1NC(=O)CSc1nc2ccccc2c2nc(CCn3cncc3C)nn12,-3%,-13,1,-20%,0%,0
Nc1ncnc2c1ncn2[C@@H]1O[C@H](C(=O)N2CCN(CC(=O)Nc3cccc4c3CNC4=O)CC2)[C@@H](O)[C@H]1O,10%,·,·,·,·,·
Cc1ccc(C(=O)Nc2cc(Cl)ccc2OC(=O)c2ccc(C)cc2)cc1,1%,·,·,·,·,·

# Screens from PubChem BioAssay.
